TEAD-YAP inh – TEAD-YAP interaction inhibition. AID 1259422. HEK-TIYL cells, TEAD-Gal4/YAP UAS-luciferase luminescence. 640,000 tested, 1.4% active. inhibition, % at 9.12 µM; in the data active means inhibition above about 32%;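 further: 0% = median of test compound wells and 100% = reference inhibitor wells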
FBW7 activator – activators of human E3 ligase FBW7 | AlphaScreen FBW7–phospho-cyclin E peptide binding, activator screen | AID 1259310 | 650,000 tested, 0.13% active | normalized activity (activation), % at 26.1 µM; in the data active means normalized activity above about 1.9%;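 further: purified mutant Fbw7 with reduced substrate affinity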
MITF primary – inhibitors of human MITF | O75030 | AlphaScreen MITF homodimerization, bead proximity signal | inhibition, % at 2.6 µM | 650,000 tested, 0.91% active | AID 1259374; in the data active means inhibition above about 50%;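 further: 0% = vehicle wells with protein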
Target sequence (O75030 whole entry, looked up): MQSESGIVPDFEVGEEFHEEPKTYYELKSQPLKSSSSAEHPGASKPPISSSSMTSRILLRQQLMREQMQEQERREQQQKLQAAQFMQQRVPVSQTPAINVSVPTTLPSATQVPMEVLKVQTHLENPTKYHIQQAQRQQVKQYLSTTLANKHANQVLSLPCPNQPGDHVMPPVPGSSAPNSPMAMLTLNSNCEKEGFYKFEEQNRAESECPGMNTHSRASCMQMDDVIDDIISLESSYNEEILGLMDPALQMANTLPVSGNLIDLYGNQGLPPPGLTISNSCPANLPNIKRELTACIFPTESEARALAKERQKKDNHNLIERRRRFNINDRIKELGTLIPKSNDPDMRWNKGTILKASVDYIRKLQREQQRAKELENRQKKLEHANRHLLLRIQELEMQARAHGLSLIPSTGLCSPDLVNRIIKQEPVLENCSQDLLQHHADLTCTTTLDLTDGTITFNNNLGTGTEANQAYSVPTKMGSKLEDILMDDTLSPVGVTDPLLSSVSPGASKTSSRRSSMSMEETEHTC
GPR151 activ – human GPR151 activation. PathHunter beta-arrestin GPR151 cells, luminescence. Q8TDV0. 650,000 tested, 1% active. AID 1508602. activation, % at 11.2 µM; in the data active means activation above about 4.9%;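 further: 0% = median of compound wells and 100% = cells with positive control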
* = called active by the depositor; . = no result given; ! = a repeat was not active. Shown are actives, neighbours in structure and some others; about 3.4% of the full set was active somewhere.

SMILES | TEAD-YAP inh | FBW7 activator | MITF primary | GPR151 activ
c1ccc(CN2CCC(Nc3nc(N4CCOCC4)nc4c3ncn4-c3ccsc3)CC2)cc1 | 44.5* | -0.3 | 13.8 | 0.3
CC(CNC(=O)C(=O)Nc1ccc(C(C)(C)C)cc1)c1ccccc1 (stereo unspecified) | 3.9 | 0.2 | 15.0 | 3.2
O=C(O)CNc1c2ccccc2nc2ccccc12 | -5.3 | 0.2 | 15.5 | 1.5
CC(C)NC(=O)N1CCC(c2nnc(C3CC3)s2)CC1 | 3.9 | 2.1* | 12.0 | -0.7
Cn1c(C2=C(O)CN(c3ccccc3)C2=N)[n+](C)c2ccccc21 | 11.6 | 0.0 | -11.1 | 0.0
COc1ccc(Cl)cc1NC(=O)CN1CCN(C)CC1 | 5.0 | -0.1 | 12.0 | 0.3
c1cnc2ccc(Nc3nc(Nc4ccc(N5CCOCC5)cc4)c4ncn(-c5ccsc5)c4n3)cc2c1 | 37.8* | -0.1 | -0.6 | -1.7
CCCCCCn1nc(C(=O)Nc2cc(C(N)=O)cc(C(N)=O)c2)c2ccccc2c1=O | -4.0 | 2.1* | -11.2 | 1.9
Cc1cc(C)cc(Oc2c(C(F)(F)F)oc3c(CN4CCCCC4)c(O)ccc3c2=O)c1 | -2.8 | 0.2 | 13.9 | -2.0
O=C(OCc1csc(Nc2ccccc2)n1)C1CC2C=CC1C2 (stereo unspecified) | 37.7* | 0.1 | -5.7 | -4.0
CNC(=O)c1ccc(Nc2cc(Nc3ccccc3C(=O)NC)c(C(F)(F)F)cn2)nc1 | 88.1* | 0.3 | 12.7 | -0.8
CS(=O)(=O)N(CC(=O)NC1CCCC1)c1ccc(F)c(Cl)c1 | 7.1 | 0.1 | -1.1 | 0.1
O=S(=O)(c1ccc2ccccc2c1)N1CCN(Cc2ccccc2)CC1 | 3.9 | -0.1 | 20.9 | 2.0
N#Cc1ccccc1OCC(=O)Nc1nc(-c2ccccc2Cl)cs1 | 3.6 | 0.1 | -4.9 | -0.8
FC(F)(F)c1cccc(Nc2nc3nonc3nc2Nc2ccc(Cl)cc2)c1 | 81.5* | -0.1 | -0.2 | 2.0
O=C(c1c(F)cccc1Cl)N(c1ccccc1)C1C=CS(=O)(=O)C1 (stereo unspecified) | -11.3 | -0.3 | -4.1 | 1.1
O=C(COc1ccc(Cl)cc1)Nc1ccc(NC(=O)c2ccco2)cc1 | -4.2 | 0.3 | 2.4 | 1.2
O=C(/C=C/c1ccc(O)c(O)c1)O[C@H](Cc1ccc(O)c(O)c1)C(=O)O | . | . | 90.2* | 0.0
Cc1ccc(S(=O)(=O)n2cnc3cc(C)c(C)cc32)cc1 | -6.0 | 0.1 | 11.8 | -0.1
CC(C)n1cnc2c(NCCc3ccc(O)cc3)nc(Nc3ccc4ncccc4c3)nc21 | 38.9* | 0.1 | 4.0 | 2.0
CC(C)COCc1ccc(O)c2ncccc12 | 22.3 | -2.2 | 58.6* | 0.0
COc1ccc(-c2csc(NC(=O)c3ccc(S(=O)(=O)N4CC(C)OC(C)C4)cc3)n2)c(OC)c1 (stereo unspecified) | 32.3* | 0.0 | -1.2 | -0.3
Cc1ccc(-n2[nH]c(C)c(C=Nc3cc([N+](=O)[O-])ccc3O)c2=O)cc1 | 1.0 | 0.0 | -17.6 | -0.6
COc1ccccc1C1=NOC(C(=O)NCc2cccs2)C1 (stereo unspecified) | 40.9* | -0.1 | -3.8 | -0.3
COC(CNc1ncnc2c1c(-c1ccccc1)cn2-c1ccc(Cl)cc1)OC | 1.4 | 0.8 | 12.6 | -2.2
SMILES | TEAD-YAP inh | FBW7 activator | MITF primary | GPR151 activ
CCOC(=O)c1[nH]c(C)c(C(=O)N2CC(C)CC(C)C2)c1C (stereo unspecified) | 43.5* | -0.1 | -2.0 | -1.3
COc1ccc(C(O)c2nccn2C)cc1OC (stereo unspecified) | -3.0 | -0.1 | 2.9 | -0.2
CC(=O)c1cccc(-c2nc(N)c3ncn(-c4ccsc4)c3n2)c1 | 55.9* | -0.2 | -7.5 | -0.1
C=CCc1ccccc1OCC(O)Cn1c(C)nc2ccccc21 (stereo unspecified) | 39.7* | -0.1 | 3.2 | 3.9
COc1ccc(-c2nnc(SCC(=O)Nc3ccc(Cl)cc3C)o2)cc1 | 21.0 | 0.0 | -21.9 | -0.2
O=C1CCCC2=C1C(c1cccs1)Nc1ccc(C(=O)c3ccccc3)cc1N2 (stereo unspecified) | 54.8* | 0.0 | -3.0 | 0.0
O=C(O)c1ccc2c(c1)C(=O)N(Nc1ccccc1[N+](=O)[O-])C2=O | 47.7* | 0.1 | 23.9 | -2.3
COc1ccc(S(=O)(=O)N2CCCc3ccccc32)cc1C | 37.3* | 0.5 | -23.9 | 1.0
COc1ccc(-c2nnc(Oc3ccc(C)cc3)c3ccccc23)cc1 | -3.5 | -0.1 | -2.1 | -0.6
COc1ccc(NS(=O)(=O)c2ccc3c(c2)OC(C)CN3C(C)=O)cc1OC (stereo unspecified) | 39.6* | -0.1 | 5.5 | -2.4
CC(=O)NC(c1ccc(Br)cc1)c1ccc2cccnc2c1O (stereo unspecified) | 83.0* | -0.2 | -32.7 | -0.6
COc1ccc(C(C)(C)C)cc1NC(=O)COC(=O)c1ccc([N+](=O)[O-])s1 | -2.0 | 0.1 | 24.5 | -1.2
COc1cc(C(Nc2ccccn2)c2ccc3ccc(C)nc3c2O)cc(OC)c1O (stereo unspecified) | 32.6* | -0.3 | 19.1 | -0.5
O=C(Cn1nnnc1CN1CCCCCC1)N1CCC[C@H]1CO | -0.9 | 0.0 | -13.4 | -0.5
O=C(NCCc1ccccc1)N1CCC(c2nnc(C3CC3)s2)CC1 | -11.0 | 2.6* | -6.7 | 2.1
COc1cccc(/C=C2\CN(C)C/C(=C\c3cccc(OC)c3OC)C2=O)c1OC | 33.0* | -0.2 | 17.3 | -0.1
CCOc1cc(C2Nc3ccc(C(=O)c4ccccc4)cc3NC3=C2C(=O)CC(C)(C)C3)ccc1O (stereo unspecified) | 45.2* | 0.4 | 4.0 | -1.0
O=C(O)CN1C(=O)c2cccc3c(Cl)cc(Br)c1c23 | 0.9 | -0.1 | 2.5 | 0.0
CC(=O)c1cccc(NC(=O)CCl)c1 | 98.7* | -0.1 | -4.4 | 1.1
Cc1ccc(Br)c(NS(=O)(=O)c2cccc(C(=O)O)c2)c1 | 3.3 | 0.6 | 8.9 | 0.3
O=C(/C=C/c1ccccc1)NCc1ccco1 | -23.8 | -0.1 | -6.4 | -0.1
Cc1ccccc1NC(=O)c1cnn2ccccc12 | -55.9 | 0.9 | 10.9 | -2.5
CCCC(c1nnnn1Cc1ccccc1)N1CCN(C)CC1 (stereo unspecified) | -11.1 | 0.0 | 2.4 | -0.1
COc1cc(SC)ccc1C(=O)OCc1nnc(-c2ccccc2)o1 | 6.1 | -0.2 | -11.0 | 1.8
COc1ccc(OC)c(CC(=O)N2CCc3nc(N4CCCCC4)[nH]c(=O)c3C2)c1 | 49.8* | -0.1 | -2.0 | 0.6
SMILES | TEAD-YAP inh | FBW7 activator | MITF primary | GPR151 activ
CC[C@@]1(O)C(=O)OCc2c1cc1n(c2=O)Cc2cc3c(CN(C)C)c(O)ccc3nc2-1 | 12.4 | -0.2 | 66.6*! | -0.4
Cn1ccc(C(=O)Nc2nc3c(s2)CCCC3)n1 | 46.4* | 0.8 | 25.8 | -10.1
COc1ccc2nc(SCC(=O)Nc3ccc4c(c3)OCO4)c(C#N)cc2c1 | -11.1 | -0.1 | 2.8 | 1.9
O=C(Nc1cccc(NCc2ccc3c(c2)OCO3)c1)c1ccccc1Cl | 10.0 | -0.2 | 4.4 | -0.5
c1ccc(-c2cc(-c3ccccc3)[n+](CCc3c[nH]c4ccccc34)c(-c3ccccc3)c2)cc1 | 70.2* | -0.1 | 10.0 | 2.3
CNC(=O)c1ccccc1Nc1cc(Nc2cccc(C)n2)ncc1C(F)(F)F | 82.2* | 0.0 | 1.6 | 0.1
CC(C)N(CCNc1nc(Nc2cccnc2)nc2c1ncn2-c1ccsc1)C(C)C | 35.0* | -0.3 | -4.7 | 1.3
CCCCNCC(=O)NN(c1ccccc1)c1ccccc1 | -7.3 | 0.1 | 29.1 | 0.1
COc1ccc(-c2nc3ncnc(NCCc4ccc(O)cc4)c3[nH]2)cc1 | 59.3* | 0.1 | 11.2 | 1.7
